Data taken from the supplement of paper PMC12494721.
Counter-ions that a name gives are not always drawn.

Legend:
Settings in all cases: incubation time: 27 h, anaerobic, 37 °C;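 for the amine columns active = adjusted P below 0.05 in both replicates with a change the same way and a mean fold change under 0.8 or over 1.25; inactive = the rest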
[1] = test system: Clostridium sporogenes DSM 1664; assay: growth (OD595) fold change vs plate DMSO controls (fold change (ratio)); higher = more growth
Summary of the method: (§1)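 Growth is the fold change relative to the median of plate DMSO controls. Readings came from anaerobic mGAM cultures in 96-well plates grown for 27 h at 37 °C and read at 595 nm. They were blank-subtracted, corrected for compound background with 20 µM compound solutions in water, and converted to OD with a calibration factor of 5. Values are means of 2 biological replicates, and fold changes above 1.5 were set to NA.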

Escherichia coli IAI1 [2] = assay: as above
Summary of the method: as §1

[3] = test system: Klebsiella aerogenes DSM 30053; assay: as above
Summary of the method: as §1

[4] = test system: Ruminococcus gnavus DSM 108212; assay: as above
Summary of the method: as §1

[5] = test system: Klebsiella aerogenes DSM 30053; assay: fold change of Histamine concentration vs plate DMSO controls (fold change (ratio)); higher = more amine produced, active = hit call of the paper (significant change in both replicates, either direction)
Summary of the method: (§2)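 Anaerobic mGAM cultures of four gut bacterial strains were grown at 37 °C for 27 h in 80 µL wells, starting at OD 0.1 before 1:1 dilution. Compounds were at 20 µM final (sweeteners 50 µM). Whole cultures were extracted with cold acetonitrile/methanol containing 0.1% formic acid and centrifuged. Amines were quantified by LC–triple-quadrupole MS (dynamic MRM) against external calibration curves and drift-corrected within batch. Each value is the fold change versus plate DMSO controls, averaged over 2 biological replicates.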

[6] = test system: Clostridium sporogenes DSM 1664; assay: fold change of Tryptamine concentration vs plate DMSO controls (fold change (ratio)); higher = more amine produced, active = hit call of the paper (significant change in both replicates, either direction)
Summary of the method: as §2

[7] = test system: Ruminococcus gnavus DSM 108212; assay: as above
Summary of the method: as §2

Escherichia coli IAI1 [8] = assay: fold change of Putrescine concentration vs plate DMSO controls (fold change (ratio)); higher = more amine produced, active = hit call of the paper (significant change in both replicates, either direction)
Summary of the method: as §2

[9] = test system: Klebsiella aerogenes DSM 30053; assay: as above
Summary of the method: as §2

Escherichia coli IAI1 [10] = assay: fold change of Cadaverine concentration vs plate DMSO controls (fold change (ratio)); higher = more amine produced, active = hit call of the paper (significant change in both replicates, either direction)
Summary of the method: as §2

[11] = test system: Klebsiella aerogenes DSM 30053; assay: as above
Summary of the method: as §2

[12] = test system: Ruminococcus gnavus DSM 108212; assay: fold change of 2-Phenylethylamine concentration vs plate DMSO controls (fold change (ratio)); higher = more amine produced, active = hit call of the paper (significant change in both replicates, either direction)
Summary of the method: as §2

CNC(=C[N+](=O)[O-])NCCSCc1csc(CN(C)C)n1 [Nizatidine] (20 µM)
growth [1]: 1.13
growth (Escherichia coli IAI1 [2]): 1.02
growth [3]: 1.01
growth [4]: 1.09
fold change of Histamine concentration [5]: 1.04 (inactive)
fold change of Tryptamine concentration [6]: 0.99 (inactive)
fold change of Tryptamine concentration [7]: 0.971 (inactive)
fold change of Putrescine concentration (Escherichia coli IAI1 [8]): 0.988 (inactive)
fold change of Putrescine concentration [9]: 1.03 (inactive)
fold change of Cadaverine concentration (Escherichia coli IAI1 [10]): 0.984 (inactive)
fold change of Cadaverine concentration [11]: 1 (inactive)
fold change of 2-Phenylethylamine concentration [12]: 0.954 (inactive)

O=C1[C@@H]2[C@H]3CC[C@H](C3)[C@@H]2C(=O)N1CCCCN1CCN(c2ncccn2)CC1 [Tandospirone] (20 µM)
growth [1]: 0.973
growth (Escherichia coli IAI1 [2]): 1.04
growth [3]: 1.03
growth [4]: 1.06
fold change of Histamine concentration [5]: 0.981 (inactive)
fold change of Tryptamine concentration [6]: 0.992 (inactive)
fold change of Tryptamine concentration [7]: 1.01 (inactive)
fold change of Putrescine concentration (Escherichia coli IAI1 [8]): 0.989 (inactive)
fold change of Putrescine concentration [9]: 0.995 (inactive)
fold change of Cadaverine concentration (Escherichia coli IAI1 [10]): 1 (inactive)
fold change of Cadaverine concentration [11]: 0.997 (inactive)
fold change of 2-Phenylethylamine concentration [12]: 1.06 (inactive)

CCCCOc1ccc(OCCCN2CCOCC2)cc1 [Pramoxine hydrochloride] (20 µM)
growth [1]: 1.11
growth (Escherichia coli IAI1 [2]): 0.971
growth [3]: 1.17
growth [4]: 0.899
fold change of Histamine concentration [5]: 0.904 (inactive)
fold change of Tryptamine concentration [6]: 1.06 (inactive)
fold change of Tryptamine concentration [7]: 1.01 (inactive)
fold change of Putrescine concentration (Escherichia coli IAI1 [8]): 0.96 (inactive)
fold change of Putrescine concentration [9]: 0.976 (inactive)
fold change of Cadaverine concentration (Escherichia coli IAI1 [10]): 0.97 (inactive)
fold change of Cadaverine concentration [11]: 1.02 (inactive)
fold change of 2-Phenylethylamine concentration [12]: 1.07 (inactive)

COc1ccc(-c2ccc3cc(C(=O)O)ccc3c2)cc1C12CC3CC(CC(C3)C1)C2 [Adapalene] (20 µM)
growth [1]: 0.829
growth (Escherichia coli IAI1 [2]): 1
growth [3]: 1.04
growth [4]: 1.18
fold change of Histamine concentration [5]: 1.02 (inactive)
fold change of Tryptamine concentration [6]: 0.96 (inactive)
fold change of Tryptamine concentration [7]: 1.04 (inactive)
fold change of Putrescine concentration (Escherichia coli IAI1 [8]): 1.02 (inactive)
fold change of Putrescine concentration [9]: 1 (inactive)
fold change of Cadaverine concentration (Escherichia coli IAI1 [10]): 1.02 (inactive)
fold change of Cadaverine concentration [11]: 0.994 (inactive)
fold change of 2-Phenylethylamine concentration [12]: 1.06 (inactive)

O=C1c2ccccc2S(=O)(=O)N1CCCCN1CCN(c2ncccn2)CC1 [Ipsapirone] (20 µM)
growth [1]: 1
growth (Escherichia coli IAI1 [2]): 0.977
growth [3]: 0.973
growth [4]: 0.939
fold change of Histamine concentration [5]: 0.94 (inactive)
fold change of Tryptamine concentration [6]: 1.04 (inactive)
fold change of Tryptamine concentration [7]: 0.997 (inactive)
fold change of Putrescine concentration (Escherichia coli IAI1 [8]): 0.992 (inactive)
fold change of Putrescine concentration [9]: 0.997 (inactive)
fold change of Cadaverine concentration (Escherichia coli IAI1 [10]): 1.02 (inactive)
fold change of Cadaverine concentration [11]: 1 (inactive)
fold change of 2-Phenylethylamine concentration [12]: 1.01 (inactive)

Clc1ccc(CCC(Cn2ccnc2)Sc2c(Cl)cccc2Cl)cc1 (centres undefined) [Butoconazole nitrate] (20 µM)
growth [1]: 1.12
growth (Escherichia coli IAI1 [2]): 1.02
growth [3]: 0.995
growth [4]: 0.621
fold change of Histamine concentration [5]: 1.01 (inactive)
fold change of Tryptamine concentration [6]: 1.07 (inactive)
fold change of Tryptamine concentration [7]: 0.514 (active)
fold change of Putrescine concentration (Escherichia coli IAI1 [8]): 0.997 (inactive)
fold change of Putrescine concentration [9]: 0.992 (inactive)
fold change of Cadaverine concentration (Escherichia coli IAI1 [10]): 0.995 (inactive)
fold change of Cadaverine concentration [11]: 0.989 (inactive)
fold change of 2-Phenylethylamine concentration [12]: 0.623 (active)

O=C(O)Cc1csc(-c2ccc(Cl)cc2)n1 [Fenclozic acid] (20 µM)
growth [1]: 1.01
growth (Escherichia coli IAI1 [2]): 0.949
growth [3]: 0.979
growth [4]: 1.1
fold change of Histamine concentration [5]: 1.05 (inactive)
fold change of Tryptamine concentration [6]: 1 (inactive)
fold change of Tryptamine concentration [7]: 1.05 (inactive)
fold change of Putrescine concentration (Escherichia coli IAI1 [8]): 1.01 (inactive)
fold change of Putrescine concentration [9]: 0.985 (inactive)
fold change of Cadaverine concentration (Escherichia coli IAI1 [10]): 0.986 (inactive)
fold change of Cadaverine concentration [11]: 0.977 (inactive)
fold change of 2-Phenylethylamine concentration [12]: 1.1 (inactive)

Cc1onc(-c2c(F)cccc2Cl)c1C(=O)N[C@@H]1C(=O)N2[C@@H]1SC(C)(C)[C@@H]2C(=O)O [Flucloxacillin sodium] (20 µM)
growth [1]: 0
growth (Escherichia coli IAI1 [2]): 1.02
growth [3]: 0.993
growth [4]: 0
fold change of Histamine concentration [5]: 0.99 (inactive)
fold change of Tryptamine concentration [6]: 0.0254 (active)
fold change of Tryptamine concentration [7]: 0.0375 (active)
fold change of Putrescine concentration (Escherichia coli IAI1 [8]): 1.01 (inactive)
fold change of Putrescine concentration [9]: 1.02 (inactive)
fold change of Cadaverine concentration (Escherichia coli IAI1 [10]): 1.07 (inactive)
fold change of Cadaverine concentration [11]: 1.02 (inactive)
fold change of 2-Phenylethylamine concentration [12]: 0.0397 (active)

COc1cc(C(=O)OCCCN2CCCN(CCCOC(=O)c3cc(OC)c(OC)c(OC)c3)CC2)cc(OC)c1OC [Dilazep dihydrochloride] (20 µM)
growth [1]: 1.06
growth (Escherichia coli IAI1 [2]): 1.07
growth [3]: 0.99
growth [4]: 0.894
fold change of Histamine concentration [5]: 0.938 (inactive)
fold change of Tryptamine concentration [6]: 1.08 (inactive)
fold change of Tryptamine concentration [7]: 1.09 (inactive)
fold change of Putrescine concentration (Escherichia coli IAI1 [8]): 1.01 (inactive)
fold change of Putrescine concentration [9]: 0.937 (inactive)
fold change of Cadaverine concentration (Escherichia coli IAI1 [10]): 0.968 (inactive)
fold change of Cadaverine concentration [11]: 1.01 (inactive)
fold change of 2-Phenylethylamine concentration [12]: 1.12 (inactive)

CCC(=O)O[C@@H]1CC(=O)O[C@H](C)C/C=C/C=C/[C@H](O)[C@H](C)C[C@H](CC=O)[C@H](O[C@@H]2O[C@H](C)[C@@H](O[C@H]3C[C@@](C)(O)[C@@H](OC(=O)CC)[C@H](C)O3)[C@H](N(C)C)[C@H]2O)[C@H]1OC [Midecamycin] (20 µM)
growth [1]: 0.00179
growth (Escherichia coli IAI1 [2]): 0.905
growth [3]: 0.965
growth [4]: 0.164
fold change of Histamine concentration [5]: 0.412 (active)
fold change of Tryptamine concentration [6]: 0.0271 (active)
fold change of Tryptamine concentration [7]: 0.143 (active)
fold change of Putrescine concentration (Escherichia coli IAI1 [8]): 0.909 (inactive)
fold change of Putrescine concentration [9]: 1.06 (inactive)
fold change of Cadaverine concentration (Escherichia coli IAI1 [10]): 1.05 (inactive)
fold change of Cadaverine concentration [11]: 1.05 (inactive)
fold change of 2-Phenylethylamine concentration [12]: 0.141 (active)

CCCCN(CCCC)CCCOC(=O)c1ccc(N)cc1 [Butacaine] (20 µM)
growth [1]: 1.11
growth (Escherichia coli IAI1 [2]): 1.03
growth [3]: 1.02
growth [4]: 1
fold change of Histamine concentration [5]: 1.03 (inactive)
fold change of Tryptamine concentration [6]: 0.973 (inactive)
fold change of Tryptamine concentration [7]: 0.951 (inactive)
fold change of Putrescine concentration (Escherichia coli IAI1 [8]): 0.955 (inactive)
fold change of Putrescine concentration [9]: 1.01 (inactive)
fold change of Cadaverine concentration (Escherichia coli IAI1 [10]): 1.02 (inactive)
fold change of Cadaverine concentration [11]: 1 (inactive)
fold change of 2-Phenylethylamine concentration [12]: 0.913 (inactive)

OC(CCCN1CCCCC1)(c1ccccc1)c1ccccc1 [Diphenidol hydrochloride] (20 µM)
growth [1]: 1.03
growth (Escherichia coli IAI1 [2]): 1.08
growth [3]: 1.01
growth [4]: 1.26
fold change of Histamine concentration [5]: 1.06 (inactive)
fold change of Tryptamine concentration [6]: 1.03 (inactive)
fold change of Tryptamine concentration [7]: 0.963 (inactive)
fold change of Putrescine concentration (Escherichia coli IAI1 [8]): 1.05 (inactive)
fold change of Putrescine concentration [9]: 1.02 (inactive)
fold change of Cadaverine concentration (Escherichia coli IAI1 [10]): 0.932 (inactive)
fold change of Cadaverine concentration [11]: 0.981 (inactive)
fold change of 2-Phenylethylamine concentration [12]: 0.92 (inactive)
